# Laboratory results from PubChem BioAssay AID2718 (Broad Institute, 2010).
# In all, about 320,000 compounds went through this assay and about 480 (0.15%) were called active. About 1% were inconclusive and are not listed. Only a selection was taken, and actives are over-represented in it overall. Unmarked numbers belong to inactive results. No stated cut-off is given here; in the data, active means inhibition above about 26% (passing the limit was not always enough); inconclusive means no clear call, values can overlap the other calls.
# Target: Histone deacetylase 3 (Homo sapiens) (UniProt O15379)
# Test: inhibition of human HDAC3 enzyme activity – biochemical, fluorescence, cell-free homogeneous, primary screen (AID 2718)
# Details: recombinant HDAC3, fluorogenic peptide/trypsin coupled, at 8.3 µM, hits give high values
# Chain of Histone deacetylase 3 (Homo sapiens) (O15379 whole entry, looked up): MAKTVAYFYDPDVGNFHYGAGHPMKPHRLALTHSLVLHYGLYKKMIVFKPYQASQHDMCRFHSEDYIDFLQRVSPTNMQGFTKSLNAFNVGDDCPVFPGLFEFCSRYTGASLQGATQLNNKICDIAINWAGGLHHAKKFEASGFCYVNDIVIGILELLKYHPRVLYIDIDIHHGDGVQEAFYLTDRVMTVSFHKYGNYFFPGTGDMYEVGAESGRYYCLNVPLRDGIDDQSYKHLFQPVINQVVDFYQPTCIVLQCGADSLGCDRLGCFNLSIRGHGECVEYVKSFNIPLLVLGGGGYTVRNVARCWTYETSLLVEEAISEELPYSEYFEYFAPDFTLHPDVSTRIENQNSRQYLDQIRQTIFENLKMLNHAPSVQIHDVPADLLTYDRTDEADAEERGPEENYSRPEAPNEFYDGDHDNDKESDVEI
row,Compound,inhibition
1,CC1(C)CC(=O)C=C(c2ccc(Cl)c(C(F)(F)F)c2)C1,3.15%
2,COc1cc(NC(=O)COC(=O)c2cc(S(=O)(=O)N3CCOCC3)ccc2F)cc(OC)c1,-6.13%
3,Fc1ccc2cnc(-c3ccccc3)cc2c1,-0.273%
4,CCN(C(=O)CSc1nnnn1-c1ccc(OC)cc1)C1CCS(=O)(=O)C1 (centres undefined),-1.21%
5,O=C(N/N=C\c1ccc(-c2ccc(Cl)c(Cl)c2)o1)C(=O)N1CCCC1,-2.85%
6,CSCCC(NC(=O)c1ccco1)C(=O)NCCc1ccc(F)cc1 (centres undefined),-4.83%
7,CC(C)CC1(C)NC(=O)N(CC(=O)Nc2ccc3c(c2)OCCO3)C1=O (centres undefined),0.72%
8,COc1ccc(NC(=O)CNC(=O)Cn2ccc3ccccc3c2=O)c(OC)c1,-0.211%
9,Cc1ccc(-c2nn(-c3ccccc3)cc2/C=C2\SC(=S)N(CCCCCC(=O)O)C2=O)o1,31.7% (active)
10,C[C@H](CO)N1C[C@H](C)[C@@H](CN(C)C(=O)Nc2ccc3c(c2)OCO3)Oc2c(cccc2N(C)C)C1=O,-8.66%
11,COCCCNC(=S)N(CCN(C)C)Cc1cc2cc3c(cc2[nH]c1=O)OCCO3,54.7% (active)
12,CCOC(=O)c1nn(-c2ccccc2F)c2nc(Nc3ccccc3)cc(=O)n12,4.54%
13,CCOc1cc(C(C(=O)NCC2CCCO2)N(C(=O)Cn2nnc3ccccc32)c2cccc(OC)c2)ccc1O (centres undefined),-5.33%
14,O=C(Cc1ccccc1)Nc1c(Cl)ccc2nsnc12,2.55%
15,O=C(CN1CCN(C(=S)NC2CCCC2)CC1)Nc1ccc(Oc2ccccc2)cc1,-5.51%
16,Cc1cc(NC(=O)CSc2nnc(-c3ccco3)n2N)no1,2.85%
17,Fc1cnc(N2CCOCC2)nc1NCc1ccccc1,-0.33%
18,CCCCOc1ccc(N(CC(=O)NCC2CCCO2)C(=O)CCC(=O)Nc2cc(C)ccn2)cc1 (centres undefined),1.38%
19,C=CC[C@@H](CC(=O)N[C@H](CO)Cc1ccccc1)C(=O)N[C@@H](COC(=O)[C@@H](CC=C)Cc1ccc(F)cc1)Cc1c[nH]c2ccccc12,0.653%
20,CNS(=O)(=O)c1cccc(C(=O)OCC(=O)N2c3ccccc3NC(=O)C2(C)C)c1,4.33%
21,CCN(C[C@H]1N[C@@](CC)(C(=O)OC)[C@H]2C(=O)N(Cc3ccccc3)C(=O)[C@@H]12)S(=O)(=O)c1ccc(C(F)(F)F)cc1,4.73%

row,Compound,inhibition
1,CC1CN(C(=O)c2ccc([N+](=O)[O-])s2)CC(C)O1 (centres undefined),-3.39%
2,CCCCCCC(=O)N(O)C1CC(=O)N(c2ccccc2)C1=O (centres undefined),78.3% (active)
3,O=C(NCc1ccccc1)C1=C[C@@H](c2ccc(C(F)(F)F)cc2)C[C@@H](OCc2ccc(CO)cc2)O1,21.1%
4,COCCCNC(=O)CC1C[C@H](C(=O)N2CCCCC2)[C@@]2(CCc3ccccc3)c3[nH]c4ccccc4c3CCN2C1=O (some centres undefined),-3.31%
5,COc1ccc(S(=O)(=O)N(C)C[C@H]2Oc3c(NC(=O)Nc4ccc5c(c4)OCO5)cccc3C(=O)N([C@H](C)CO)C[C@@H]2C)cc1,0.282%
6,C=CCC[C@H](Cc1ccc(F)cc1)C(=O)OC[C@@H](NC(=O)[C@@H](CC=C)CC(=O)N[C@H](CO)Cc1ccccc1)C(C)(C)C,41.7% (active)
7,Nc1ccc(N=Nc2ccccc2Cl)c(N)n1,14.3%
8,COc1ccc(S(=O)(=O)N(C)C[C@@H]2Oc3ccc(NC(=O)Nc4c(C)noc4C)cc3C(=O)N([C@H](C)CO)C[C@@H]2C)cc1,-1.76%
9,CCCc1cc(=O)[nH]c(SCC(=O)Nc2ccc(S(=O)(=O)N3CCCC3)cc2)n1,4.11%
10,CN1CCN(S(=O)(=O)c2cccc(C(=O)O)c2)CC1,-5.01%
11,CC1=CCC2C(=O)N(c3cccc(C(=O)NC(C)c4ccccc4)c3)C(=O)C2C1 (centres undefined),-6.38%
12,C[C@H]1CN([C@@H](C)CO)C(=O)Cc2cc(NS(C)(=O)=O)ccc2O[C@@H]1CN(C)CC1CC1,-7.37%
13,COc1cc(NC(=O)CN2C(=O)NC(C)(c3ccc(OC(F)F)cc3)C2=O)cc(OC)c1OC (centres undefined),5.68%
14,Clc1ccc2nc(CSc3ccccc3)cn2c1,10.1%
15,COc1ccc(-c2n[nH]c(C)c2-c2ccccc2OC)c(O)c1,-1.09%
16,COc1ccc(NC(=O)N(C)C[C@H]2Oc3ccc(NC(=O)C4CC4)cc3C(=O)N([C@H](C)CO)C[C@@H]2C)cc1,2.07%
17,CC(=O)c1ccc(NC(=O)CSc2nc3ccccc3c(=O)n2CCCN2CCOCC2)cc1,12.2%
18,CC(C)(C)NC(=O)NC(=O)COC(=O)C1c2ccccc2Oc2ccccc21,-4.96%
19,COc1ccc(N2C(=O)C(CC(=O)Nc3ccc(F)cc3)N(CCc3cccs3)C2=O)cc1 (centres undefined),-0.706%
20,CN(CC(=O)NCCc1ccc(S(N)(=O)=O)cc1)CC(=O)Nc1ccc(Cl)cc1,2.8%
21,Cc1ccc(S(=O)(=O)N(CCCN(C)C)Cc2ccc3c(c2)OCO3)cc1,5.59%

row,Compound,inhibition
1,C=CCOc1ccc(/C=C2\SC(=S)N(CCC(=O)O)C2=O)cc1,6.13%
2,COCC(C)n1c(SCC(=O)NC2CCCCC2C)nc2ccccc2c1=O (centres undefined),0.838%
3,CCOC(=O)Cn1c(-c2cccnc2Cl)nc2ccccc21,2.13%
4,COC(=O)c1c(CCl)noc1C(=O)NC(C)C,-2.79%
5,S=c1[nH]nc2c3c4c(sc3ncn12)CCCC4,42.4% (active)
6,CCOc1ccc(-n2c(N)c(C(=O)NCC3CCCO3)sc2=S)cc1 (centres undefined),3.4%
7,Cc1ccc(-c2nn(-c3ccccc3)cc2CN(Cc2ccccc2)C(=O)CCC(=O)O)o1,-11.8%
8,CCN(CC)S(=O)(=O)c1ccc2c3c(cccc13)C(=O)S2,3.45%
9,S=c1[nH]c2ccccc2c2ccccc12,2.2%
10,C#CCOCCOCCOCCNc1nc(N2CCN(C(=O)CCCCCCCCCCNC(=O)[C@H]([C@@H](C)CC)n3cc(CCCCN=C(N)N)nn3)CC2)nc(N2CCN(C(=O)CCCCCCCCCCNC(=O)[C@H](CO)n3cc(CCCSC)nn3)CC2)n1,65% (active)
11,CCCCCCCCCCOC(=O)Cn1c(COc2cccc(OC)c2)[n+](C)c2ccccc21,17.1%
12,CCCCn1c(N)c(N(CCOC)C(=O)COc2c(C)cccc2C)c(=O)[nH]c1=O,-1.76%
13,CC1Sc2ccc(C(=O)NCc3ccccc3Cl)cc2NC1=O (centres undefined),3.12%
14,CC(=O)c1nn(-c2ccc(C)cc2)cc1C(=O)c1cccc(Br)c1,7.63%
15,Cc1nnc(SCC(=O)Nc2ccc(S(=O)(=O)Nc3ccc(Cl)nn3)cc2)s1,0.425%
16,CCCC1CCC(=NNC(=S)NCCc2ccccc2)CC1 (centres undefined),-4.85%
17,O=C(COc1ccc([N+](=O)[O-])cc1)Nc1ccc(N2CCCC2)cc1,54.5% (active)
18,COCCN(CCOC)S(=O)(=O)NC[C@H]1O[C@@H](n2cnc3c(N)ncnc32)[C@H](O)[C@@H]1O,-1.58%
19,CNC(=O)NC(=O)C(OC(=O)c1cccc(S(=O)(=O)N2CCCCC2)c1)c1ccccc1 (centres undefined),30.1% (active)
20,C=C(Br)CN1CCN(CC(=C)Br)CC1,-3.73%
21,O=C(C1=C[C@H](C2CC2)C[C@H](OCc2ccc(CO)cc2)O1)N1CCN(Cc2ccccc2)CC1,-8.37%

row,Compound,inhibition
1,Cc1nc2ccc(NC(=O)c3cccc(S(=O)(=O)N4CCOCC4)c3)cc2s1,-5.18%
2,Cc1ccccc1N/C(SCc1ccc(Cl)cc1)=C(/C#N)C(N)=O,15.5%
3,Cc1ccc(NS(=O)(=O)c2ccc(C(=O)NCCCN3CCOCC3)cc2)cc1,-2.45%
4,CC1(C)CC[C@@]2(C(=O)O)C(C1)C1=CCC3[C@@]4(C)CC[C@H](O)C(C)(C)C4CC[C@@]3(C)[C@]1(C)C[C@H]2O (some centres undefined),-0.0116%
5,CC(=O)Nc1ccc(S(=O)(=O)NCCC(=O)N2CCN(c3ccccc3Cl)CC2)cc1,-4.42%
6,COc1cc(CNC2CCCC2)c(Br)cc1OCc1ccccc1,3.98%
7,C=CC[C@@H](CC(=O)NCCO)C(=O)N[C@H](C)COC(=O)[C@@H](CC=C)CC(=O)OC(C)(C)C,-0.677%
8,CSc1ncccc1C(=O)NCC(c1ccco1)N1CCCCC1 (centres undefined),-0.371%
9,Cc1cccc(NC(=O)c2ccc(S(=O)(=O)N(C)c3ccccc3)cc2)n1,2.21%
10,Cc1ccc2nc(-c3ccc(NC(=O)c4cccnc4)cc3)oc2c1,-0.79%
11,CCOC(=O)C1CCN(CC(=O)Nc2ccc(OC)c(S(=O)(=O)N3CCCCC3)c2)CC1,4.01%
12,C=CC[C@@H](CC(=O)N[C@@H](CO)Cc1ccccc1)C(=O)N[C@H](COC(=O)[C@H](CC=C)CC(=O)OC(C)(C)C)Cc1ccccc1,7.81%
13,COc1cc(OC)cc(-c2c(C#Cc3ccsc3)c3cc(-c4ccc(SC)cc4)ccc3n2C)c1,-8.45%
14,Cc1ccc(-c2nc(-c3cccnc3)sc2CC(=O)Nc2ccc(C)c(Cl)c2)cc1,6.66%
15,COC(=O)c1nc(NC(=O)c2ccccc2)n[nH]1,58.7% (active)
16,O=C(COc1ccc(F)cc1Br)NCC1COc2ccccc2O1 (centres undefined),-3.53%
17,CC(C)(C)OC(=O)C[C@@H]1C/C=C\C[C@H](CC(=O)N[C@@H](CO)Cc2ccccc2)C(=O)N[C@H](Cc2ccccc2)COC1=O,-0.452%
18,O=C(Cn1c(N2CCN(C/C=C/c3ccccc3)CC2)nc2ccccc21)c1ccccc1,11.7%
19,Cc1ccc(C)c(S(=O)(=O)N2CCN(c3ncnc4sccc34)CC2)c1,8.6%
20,COc1ccc(C(=O)n2nc(-c3ccc(Cl)cc3)nc2N)cc1OC,13.1%
21,NC[C@H](Cc1ccccc1)NCCc1cc(C(F)(F)F)cc(C(F)(F)F)c1,3.54%
